Assay outcomes: PubChem BioAssay, National Center for Advancing Translational Sciences (NCATS)
Hits are enriched below; roughly 9.5% of the tested compounds scored in any of these assays.
RE007 growth inh: less growth of the S. pombe RE007 Vpr strain | S. pombe RE007 Vpr strain, BacTiter-Glo ATP luminescence, 24 h | Potency, µM (doses to about 92.2 µM), inactives show top-dose activity change, negative = less growth, hits mostly inhibitors | 360,000 tested, 0.21% active; active = well fitted falling curve with a large enough effect; inconclusive = small, poorly fitted or top-dose-only effect; inactive = no such curve, though single readings can be large or run the other way; note: % is set by controls: 0 for no effect and ±100 for the full control effect; nearly all actives have a fitted effect of over 50% in size
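Fission yeast strain RE007, carrying one chromosomally integrated HIV-1 vpr copy, was seeded at OD 0.01 in PMG+AL medium with 23 nL pinned compound. After 24 h at 30 °C and 99% humidity, viability was read by BacTiter-Glo luminescence.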
Pf growth 96h: P. falciparum growth inhibition at 96 hour, primary screen for plastid delayed-death inhibitors; P. falciparum luciferase reporter growth, 96 h; Potency, µM (highest dose often 28.7 µM), inactives show at the highest dose activity change, negative = inhibition, usual class: inhibitors; 320,000 tested, 6.9% active; AID 504834; note: % is set by controls: 0 for no effect and ±100 for the full control effect
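Cell-based qHTS: luciferase-tagged P. falciparum in erythrocytes (2% hematocrit, 0.05% parasitemia final) incubated with compounds for 96 hours, 37 C, 5% CO2; luciferase detection reagent then added and luminescence measured.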
Pf growth 48h: P. falciparum growth inhibition at 48 hours (one generation) | AID 504832 | P. falciparum luciferase growth in erythrocytes, 48 h | Potency, µM (series often up to 28.7 µM), for the others: at the highest dose activity change, negative = inhibition, most hits filed as inhibitors | 310,000 tested, 5.9% active; note: % is set by controls: 0 for no effect and ±100 for the full control effect
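Erythrocytes infected with P. falciparum carrying an integrated firefly luciferase reporter (2% hematocrit, 0.1% parasitemia final) were exposed to compounds in RPMI 1640 with 0.5% Albumax at 37 C, 5% CO2. Growth inhibition was scored as reduced luminescence.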
NS1 function inh: blocks influenza NS1 protein function | Potency, µM (top dose mostly 46.1 µM), for the others: top-dose activity, positive = more growth | 270,000 tested, 0.4% active; calls by dose curve; note: actives are rising curves; nearly all actives have a fitted effect of over 50% in size
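Read-out: OD600 growth recovery of NS1-expressing budding yeast. Cells grown overnight at 30C in -URA glucose medium, washed, resuspended and diluted 1:100 in 2% galactose assay medium, pH 6.0. Same strain lacking NS1 served as positive control.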
SARS PLP yeast: blocks SARS-CoV papain-like protease in a yeast assay; S. cerevisiae expressing SARS-CoV PLpro, growth rescue; Potency, µM (top dose mostly 32.9 µM), inactives show at the top dose activity, positive = growth rescue, most hits filed as activators; 330,000 tested, 0.19% active; calls by dose curve; note: 0% is about no effect; nearly all actives have a fitted effect of over 55% in size
The depositor's hits bear a star. Unless noted, calls come from the whole dose curve; as a rule, active = well fitted inhibition curve with a large enough effect; inconclusive = small, poorly fitted or top-dose-only effect, or another doubt; inactive = no such curve, though single readings can be large or run the other way. Potency is the fitted concentration of half-maximal effect.

Screening COc1cccc(C(=O)OCC(=O)NCCC2=CCCCC2)c1 returned RE007 growth inh 1% and SARS PLP yeast -5%.
`Nc1nc(-c2ccccn2)nc(N)c1Cc1ccccc1F` gave RE007 growth inh -23%, Pf growth 96h 5.2µM*, Pf growth 48h inconclusive and SARS PLP yeast 26%.
Screening O=C(COc1ccc(Cl)cc1)N/N=C/CCc1ccccc1 returned RE007 growth inh 14%, Pf growth 96h -2%, Pf growth 48h -11%, NS1 function inh 10% and SARS PLP yeast 0%.
For CCCc1nnc(NC(=S)Nc2ccccc2)s1 the results were RE007 growth inh 0%, Pf growth 96h 27%, Pf growth 48h 62% and SARS PLP yeast 4%.
Screening CC1=C(C(=O)OC2CCCCCC2)C(c2ccc(C)o2)C2=C(CCCC2=O)N1 (stereo unspecified) returned RE007 growth inh -10%, Pf growth 96h 92%, Pf growth 48h inconclusive, NS1 function inh -16% and SARS PLP yeast -12%.
Screening CC(C)NC(=O)CN1CCN(Cc2nc(C(c3ccccc3)c3ccccc3)no2)CC1 returned RE007 growth inh -28%, Pf growth 96h -26%, Pf growth 48h 9.3µM*, NS1 function inh 1% and SARS PLP yeast 0%.
COc1ccccc1CNC(=O)C(CC(C)C)NC(=O)C1CCC(C)CC1 (stereo unspecified) was read as RE007 growth inh 5%, Pf growth 96h 13µM*, NS1 function inh 7% and SARS PLP yeast 5%.
For COC(=O)c1ccccc1NC(=O)CN1C(=O)C2CCCN2c2ncc(Cl)cc21 (stereo unspecified) the results were Pf growth 96h -15%, Pf growth 48h 2.9µM*, NS1 function inh inconclusive and SARS PLP yeast 5%.
O=C(Cc1nc2ccccc2[nH]1)N/N=C/c1ccccc1 was read as RE007 growth inh 3%, Pf growth 96h -26%, Pf growth 48h 22%, NS1 function inh inconclusive and SARS PLP yeast -3%.
Screening CCC1=[N+](CC(=O)c2ccc(C)cc2)CCn2cccc21 returned RE007 growth inh -16%, Pf growth 96h -2%, Pf growth 48h inconclusive, NS1 function inh 9% and SARS PLP yeast -1%.
`CSc1nc(Cl)cc(Nc2ccc(O)cc2)n1` gave RE007 growth inh 4%, Pf growth 96h 49%, Pf growth 48h 205% and SARS PLP yeast -2%.
Screening COc1ccc(/C=C2\CC/C(=C\c3ccc(OC)c(OC)c3)C2=O)cc1OC returned RE007 growth inh 5%, Pf growth 96h inconclusive, Pf growth 48h -12%, NS1 function inh 11% and SARS PLP yeast 1%.
For COc1cc(OC)cc(C(=O)NNC(=O)CCC(=O)c2cc(C)sc2C)c1 the results were RE007 growth inh -2% and SARS PLP yeast 6%.
CCOC(=O)C1(c2ccccc2)CCN(CCC(=O)Nc2ccc(OC)cc2)CC1 was read as RE007 growth inh -8%.
Cc1ccc(C)c(S(=O)(=O)N2CCN(C(=O)[C@H](C)N3C(=O)C4CC=CCC4C3=O)CC2)c1 (stereo partly specified) was read as RE007 growth inh -17%, Pf growth 96h inconclusive, Pf growth 48h inconclusive and SARS PLP yeast -2%.
`CC(C)(C)/C(O)=C/c1nc2cc(Cl)ccc2oc1=O` gave RE007 growth inh -16%, Pf growth 96h 5.9µM*, Pf growth 48h 9.3µM*, NS1 function inh -56% and SARS PLP yeast -3%.
Screening COc1ccc(S(=O)(=O)N(C)C)cc1NC(=O)CCNC(=O)c1ccco1 returned RE007 growth inh 0%, Pf growth 96h 16%, Pf growth 48h 0%, NS1 function inh -5% and SARS PLP yeast -1%.
Nc1nc(-c2ccc3c(c2)OCCO3)cs1 was read as RE007 growth inh -13%, Pf growth 48h 100%, NS1 function inh -32% and SARS PLP yeast -9%.
Screening CC(C)C[C@@H](CC#N)N1CCN(Cc2ccccc2)CCC1=O returned RE007 growth inh -3%, Pf growth 96h inconclusive, Pf growth 48h 9%, NS1 function inh 14% and SARS PLP yeast -14%.
For COC(=O)c1ccc(OCCOc2ccccc2C)cc1 the results were RE007 growth inh 11%, Pf growth 96h 1.3µM*, Pf growth 48h 13%, NS1 function inh -4% and SARS PLP yeast 17%.
COc1cccc(NC(=O)CSc2nc3ccccc3c(=O)n2C)c1 was read as RE007 growth inh 6%, Pf growth 96h inconclusive, Pf growth 48h 12µM*, NS1 function inh -13% and SARS PLP yeast 1%.
`COCCN1C(=O)Cc2c1nc(N)c1c(N)nc(N3CCN(c4ccc(F)cc4)CC3)c(C#N)c21` gave RE007 growth inh 15%, Pf growth 96h inconclusive, Pf growth 48h 7.4µM*, NS1 function inh 9% and SARS PLP yeast -3%.
CC1CC(C)(C)CC2(C1)NC(=O)N(CC(=O)N1CCN(Cc3ccc(C#N)cc3)CC1)C2=O (stereo unspecified) was read as RE007 growth inh 6%, Pf growth 96h 2%, Pf growth 48h -28% and SARS PLP yeast 4%.
For Cc1ccc(C)c(NC(=O)CN(C)C(=O)c2ccc(-c3ccc(Cl)cc3)o2)c1 the results were RE007 growth inh 16%, Pf growth 96h 13µM*, Pf growth 48h 1.5µM* and SARS PLP yeast -2%.
Screening CCOc1ccc(NC(=O)CN2CCN(C(=O)c3ccco3)CC2)cc1S(=O)(=O)N1CCCC1 returned RE007 growth inh -2%, Pf growth 96h 15µM*, Pf growth 48h inconclusive and SARS PLP yeast 1%.
Screening COC(=O)C1=C(c2ccc(OCc3ccccc3)cc2)C[C@@H]2CC[C@H]1N2C(=O)NCc1cccc(OC)c1 returned RE007 growth inh 4%, Pf growth 96h inconclusive, Pf growth 48h 3.7µM* and SARS PLP yeast 3%.
C=CCCC(=O)Nc1nc(C)c(-c2csc(Nc3cccc(OC)c3)n2)s1 was read as RE007 growth inh 5%, Pf growth 96h 12µM*, Pf growth 48h 2.6µM*, NS1 function inh 10% and SARS PLP yeast -1%.
Screening COc1ccc(C2(C)NC(=O)N(CC(=O)Nc3ccc(C)cc3Br)C2=O)cc1OC (stereo unspecified) returned RE007 growth inh -8%, Pf growth 96h 3.7µM*, Pf growth 48h inconclusive, NS1 function inh 1% and SARS PLP yeast 2%.
Screening COc1ccccc1NC(=O)CNC(c1ccccc1)c1ccccc1 returned RE007 growth inh 14%, Pf growth 96h inconclusive, Pf growth 48h inconclusive, NS1 function inh -29% and SARS PLP yeast -5%.
Cc1ccc(NS(=O)(=O)c2c(C)noc2C)cc1 was read as RE007 growth inh 9%, Pf growth 96h -26%, Pf growth 48h 1%, NS1 function inh -1% and SARS PLP yeast -1%.
